# This is part of a sample that, as a whole, favours compounds with a hit. Of some 83,000 tested, about 20% had one in any assay.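 The endpoint reported here, percent growth, reads 100 for growth as untreated, 0 for no net growth and -100 for all cells dead.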 A number with no mark means an inactive call. Calls of active or inactive are those of the source. How the source made its calls: active means growth percent below 10; inactive means the rest.
# Tested on: MDA-MB-468 breast
# Test: NCI-60 one-dose screen, 48 h (100 = growth as untreated, 0 = no growth, -100 = all killed)
# Conditions: 10 µM unless noted
row,Structure (SMILES),growth
1,O=C(c1ccccc1)N(CCCl)C(=O)N(CCCl)C(=O)c1ccccc1,111%
2,CCCCCC(C)(O)C(C(=O)O)c1ccccc1 (stereo not drawn),108%
3,COc1cc2nc(Cl)nc(Nc3cccc(C(=O)/C=C/c4ccccc4)c3)c2cc1OC,68.9%
4,CN1CCN(c2ccc3nc(-c4[nH]ncc4Nc4ncnc5[nH]ccc45)[nH]c3c2)CC1,-55.6% (active)
5,CCOC(=O)c1c(C)[nH]c(C(=O)CCC(=O)OC)c1C,114%
6,O=C1C=C(Nc2ccc([N+](=O)[O-])cc2)c2ccccc2C1=O,41.1%
7,O=C1/C(=C/c2ccc(Cl)cc2)SC(=Nc2ccc(Cl)cc2)N1Cc1nc2ccccc2[nH]1,78.6%
8,CCN(C)c1ccccc1,113%
9,N#CC1=C(Nc2ccccc2Cl)SC(c2ccccc2O)NC1=O (stereo not drawn),122%
10,COC(=O)[C@H](Cc1cn(C)cn1)NC(=O)[C@@H](NC(=O)Nc1cc(C(F)(F)F)cc(C(F)(F)F)c1)C(C)(C)C,-63.1% [100 µM] (active)
11,CC(CC(CCC(=O)O)(c1ccccc1)c1ccccc1)N(C)C (stereo not drawn),98.4%
12,C#CCOc1cccc(Nc2ncnc3ccc(NC(=O)CCl)cc23)c1,-54% (active)
13,CN1CCN(CCCOc2cccc3nc(Nc4ccc(Cl)c(F)c4)ccc23)CC1,33.2%
14,Cc1nc2ccccc2c(/C=C/c2ccccc2)c1C(=O)/C=C/c1ccccc1,35.6%
15,CCOC(=O)c1ccc2c(c1)c1c(C)c3ccncc3c(C)c1n2C,5.19% (active)
16,CC1=C(NCCN2CCCC2)C(=O)c2c(OCc3ccc(C(F)(F)F)cc3)cccc2C1=O,82.2%
17,CCOC(=O)c1c(NC(=O)c2ccccc2C(F)(F)F)sc2c1CCC(=O)C2,58.6%
18,CCN(CC)CCOc1cccc2c1C(=O)c1cccc(OCCN(CC)CC)c1C2=O,8.32% (active)
19,Cc1ccc(-n2nc(C(C)(C)C)cc2NC(=O)NCc2cc(F)ccc2Oc2ccc3c(cnn3CCO)c2)cc1,23.5%
20,COc1ccc(/C=C/C(=O)c2cc(OC)c(OC)c(OC)c2)cc1OCC(=O)Nc1nc2ccc(OC(F)(F)F)cc2s1,55.1%
21,COC1=CC(c2ccc[nH]2)=N/C1=C\c1[nH]c(C)c(CC(=O)NCc2ccccc2)c1C,27.3%
22,CCCC1(CN2c3ccccc3Sc3ccc(Cl)cc32)CCN(CC)C1 (stereo not drawn),-64.2% (active)
23,CC[C@H](C)[C@H](N)C(=O)O,99.9%
24,CN(C)CCOc1nc2c3ccncc3cc(-c3cccc(Cl)c3)c2c2cnccc12,38.3%
25,Nc1ccc(-c2csc(-n3[nH]c(=O)ccc3=O)n2)cc1,99.3%
26,N#Cc1c(-c2ccc(F)cc2)nc(N=Nc2c(O)[nH]c3ccccc23)nc1N1CCOCC1,59.1%

row,Structure (SMILES),growth
1,COc1ccc(N(Cc2cc(OC)c(OC)c(OC)c2)C2OC(=O)c3ccccc32)cc1 (stereo not drawn),24.2%
2,O=S(=O)(Oc1ccc(-c2cn3ccsc3n2)cc1)c1cccc(C(F)(F)F)c1,92.9%
3,C/C(=C(\c1ccc(OCCN2CCOCC2)cc1)c1ccc(OC(=O)C2CCCCC2)cc1)c1ccc(Cl)cc1,79.2%
4,COc1cc2nccc(Oc3ccc(NC(=O)C4(C(=O)Nc5ccc(F)cc5)CC4)cc3)c2cc1OC,33.6%
5,COc1ccc(C(=O)N2NC(=O)/C(=C/c3ccc(F)cc3)N=C2c2ccccc2)cc1,90.6%
6,O=C1CCC(C(=O)N/N=C/c2cc(F)ccc2F)N1 (stereo not drawn),111%
7,CC1CN(C2CCCCC2)C(=O)NC1=O (stereo not drawn),108%
8,Cn1c(=O)c(S(=O)(=O)c2ccccc2)cc2ccc3c(cnn3-c3ccc(Cl)cc3)c21,72.3%
9,O=C(CI)NC(=O)NC(=O)NCc1ccccc1,65.5%
10,O=C1CSC(c2ccc(O)cc2)N1c1nnc(Cn2cnnc2)o1 (stereo not drawn),48%
11,CN1C(=O)/C(=C\c2c(Cl)cccc2Cl)c2ccccc21,37.7%
12,Cc1nn(-c2ccccc2)c2ncnc(N/N=C/c3cccc(O)c3)c12,-0.147% (active)
13,CN(C)C1CCN(C(=O)c2ccc(NC(=O)Nc3ccc(-c4nc(N5CCOCC5)nc(N5CCOCC5)n4)cc3)cc2)CC1,-49.1% [2.5 µM] (active)
14,CN(C)c1ccc(/C=N/NC(=O)COc2cc(=O)n(C)c3ccccc23)cc1,105%
15,CCCCn1c(-c2ccc(C(=O)O/N=C(\N)c3ccc(OC)cc3)cc2)nc(-c2ccccc2)c1-c1ccccc1,-14.4% (active)
16,COc1ccc(C2CC(=O)c3c(O)cc(OC4OC(COC5OC(C)C(O)C(O)C5O)C(O)C(O)C4O)cc3O2)cc1O (stereo not drawn),96.9%
17,Brc1cnc2[nH]cc(-c3nnc(-c4ccccc4)o3)c2c1,60.3%
18,COc1ccc(-c2nc3ccc(-c4nnc(SCC(=O)Nc5ccc(C(=O)/C=C/c6ccc(Cl)cc6)cc5)o4)cc3[nH]2)cc1OC,102%
19,C/C(=N\OC(=O)Nc1ccccc1)c1ccccc1,83.2%
20,CCCCCCN1CSC(=S)N(CCCCCC)C1,89%
21,CC[C@H](Nc1nc(N)nc(C2CC2)c1C#N)c1nc2cccc(NCc3ccc(C(=O)NO)cc3)c2c(=O)n1-c1ccccc1,-23% (active)
22,N#C/C(=C/C=C/c1cccc(Cl)c1)S(=O)c1ccccc1 (stereo not drawn),-46% (active)
23,CO[C@H](C(=O)[C@@H](O)[C@@H](C)O)[C@@H]1Cc2cc3cc(O[C@H]4C[C@@H](O[C@H]5C[C@@H](O)[C@H](O)C(C)O5)[C@H](O)C(C)O4)c(C)c(O)c3c(O)c2C(=O)[C@H]1O[C@H]1C[C@@H](O[C@H]2C[C@@H](O[C@H]3C[C@](C)(O)C(=O)C(C)O3)[C@@H](O)C(C)O2)[C@H](O)C(C)O1 (stereo partly drawn),-46.7% (active)
24,C#Cc1c2c(c(OC)c3c1OCO3)[C@H]([C@H]1OC(=O)c3c1ccc(OC)c3OC)N(C)CC2,79.9%
25,O=C(Nc1ccc(Cl)cc1Cl)Nc1ccc(-c2cccnc2)cc1N1CCC(CO)CC1,23%
26,C#CCOc1cccc(Nc2ncc3ncn(C4CCN(C(=O)CCl)C4)c3n2)c1 (stereo not drawn),24.5% [6.25 µM]

row,Structure (SMILES),growth
1,COc1ccc(-c2[nH]c(=S)n(C(CC3(C)NCC(=O)N3n3c(-c4ccccc4)cc(C)nc3=S)c3ccc(OC)cc3)c(=O)c2Br)cc1 (stereo not drawn),-14.9% (active)
2,CCCn1cnc2c(c1=N)C(c1ccc(OC)cc1)c1sc3c(CC)cccc3c1O2 (stereo not drawn),39.4%
3,NCC(=O)NC(CC(=O)O)C(=O)O (stereo not drawn),102%
4,Cc1ccc(N)cc1CN1C(=O)c2ccccc2C1=O,107%
5,CCOC(=O)/C(=C/CC/C(C)=C/CC/C(C)=C/CCc1ccoc1)CC(=O)N1CCCCC1,0.246% (active)
6,CC[C@]12C=CCN3CC[C@@]4(c5ccc(OC)cc5N(C)[C@H]4[C@@](O)(C(=O)OC)[C@@H]1OC(=O)CCN1CCc4ccccc4C1)[C@@H]32,69.7%
7,COc1ccc2nc3cc(Cl)ccc3c(NC(=O)CSc3ccc(Cl)cc3)c2c1,-81.7% (active)
8,O=C(Cc1nc2ccc([N+](=O)[O-])cc2nc1CC(=O)c1ccccc1)c1ccccc1,68.9%
9,O=C1c2ccccc2C(=O)c2c1oc1c2c(=O)[nH]c2ccc(Cl)cc21,-32.4% (active)
10,c1cc(NCCCCN2CCOCC2)c2ccc3c(ccc4c(NCCN5CCOCC5)ccnc43)c2n1,75.8%
11,CNC(=O)c1cc(Oc2ccc3nc(NC(=O)c4ccc(N5CCOCC5)c(C(F)(F)F)c4)sc3c2)ccn1,80.5%
12,CC(=O)OC[C@]12CC[C@@H](C(=O)CBr)[C@@H]1[C@H]1CC[C@@H]3[C@@]4(C)CC[C@H](OC(C)=O)C(C)(C)[C@@H]4CC[C@@]3(C)[C@]1(C)CC2,108%
13,O=C1/C(=C/c2ccc(C(F)(F)F)cc2)COc2ccc(O)c(O)c21,-36.8% (active)
14,O=C(Nc1ccc(Cl)c(Cl)c1)O/N=C\c1c(Cl)ccc([N+](=O)[O-])c1Cl,-65% (active)
15,CCOC(=O)C1=CSC2=NC3=C(CCC/C3=C\c3cc(OC)c(OC)c(OC)c3)C(c3cc(OC)c(OC)c(OC)c3)N12 (stereo not drawn),33.8%
16,O=C1CCC/C=C\C[C@H]2C=C(Cl)C(=O)/C2=C/C[C@H](CCCCC(F)(F)F)OC(=O)CCC/C=C\C[C@H]2C=C(Cl)C(=O)/C2=C/C[C@H](CCCCC(F)(F)F)O1,-72.2% [7.5 µM] (active)
17,Nc1ccc2c(c1)Cc1cc(N)c(Br)cc1-2,81.9%
18,COc1cccc(Sc2ccc([N+](=O)[O-])c3no[n+]([O-])c23)c1,69.9%
19,Nc1nc(Cn2c(-c3nonc3N)nc3ccccc32)nc(N2CCCCC2)n1,72.8%
20,COC1C/C(=N\O)C2OC(c3ccccc3)OCC2O1 (stereo not drawn),105%
21,N#Cc1c(-c2cccs2)cc(-c2cnccn2)nc1SCC(=O)N/N=C/c1ccncc1,103%
22,O=c1oc2ccccc2cc1-c1nn(-c2ccccc2)cc1/C=N/Nc1nc(-c2ccccc2)c(N=Nc2ccccc2)s1,48.5%
23,CCCCOc1ccc(/C=N/Nc2cc(C)nc3ccc(Cl)cc23)cc1,-65.9% (active)
24,CN1CCN(c2ccc(Nc3nc(NCCCNS(=O)(=O)c4ccc(Cl)cc4)c4sccc4n3)cc2)CC1,-47.7% (active)
25,N/C(=N\C(N)=N\c1nc2ccccc2s1)c1cccc(F)c1,92.9% [5 µM]
26,OCCNc1nc(NCCO)nc(Nc2ccc(C3=NN(c4cc(Cl)cc(Cl)c4)C(c4ccc(C(F)(F)F)cc4)C3)cc2)n1 (stereo not drawn),39.7%
